Only some compounds are listed: those with a hit (about 12% of all), similar ones and a draw of the others.
Shiga inhibitor: inhibitors of Shiga toxin in Vero cells | actives 9.2% (n = 290,000) | Vero cells, Shiga toxin protein synthesis inhibition reporter | inhibition, % at 38.7 µM | AID 2315; in the data active = inhibition mostly above about 28%, no sharp cut-off; inactive = mostly below about 43%
CHX counter: counter-screen hit for Shiga toxin inhibitors, cycloheximide. actives 12% (n = 300,000). max response, %. AID 2314. cell reporter, cycloheximide protein synthesis inhibition counterscreen; in the data active = max response mostly above about 13%, no sharp cut-off; inactive = mostly below about 14%; also: read at 38.3 µM for the half of the compounds with a filed dose
SARS PLpro yeast: inhibitors of SARS-CoV papain-like protease in yeast. S. cerevisiae expressing SARS-CoV PLpro, growth rescue. Potency, µM (highest dose often 32.9 µM), usual class: activators. actives 0.19% (n = 330,000). AID 485353; also: nearly all actives have a fitted effect of over 55% in size
NS1 function inh: blocks influenza NS1 protein function | Potency, µM (titrated, usually from 46.1 µM) | actives 0.4% (n = 270,000) | AID 2326; also: actives are rising curves; nearly all actives have a fitted effect of over 50% in size
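S. cerevisiae expressing influenza A NS1, grown in glucose, washed, then diluted 1:100 into pH 6.0 -URA galactose medium with 23 nl compound. Growth recovery read as OD600; NS1-free strain serves as control.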
Hits are given with their value; i = inactive; ? = inconclusive; nt = no result shown; + = active, no number; [ ] = dose if it differs, or a comment. Unless noted, calls follow the shape of the full dose curve.

SMILES	Shiga inhibitor	CHX counter	SARS PLpro yeast	NS1 function inh
CCN1C(=O)N(CC)C(=O)C2(Cc3ccccc3N3CCN(c4ccccc4)CC32)C1=O (stereo not given)	70	36	i	i
O=C(CSc1ccc(-c2ccccn2)nn1)c1ccc(F)cc1	51	33	i	nt
C/C(=N/NC(=O)c1ccco1)c1cccc(NC(=O)c2ccc(C)s2)c1	68	56	i	i
NNc1nncc2ccccc12	nt	nt	nt	i
C/C(=N\NC(=O)c1nnn(-c2nonc2N)c1-c1ccccc1)c1ccco1	i	i	i	i
CCCS/C(N)=N/N=C/c1cc(C)ccc1O	145	42	i	i
CC(=O)Nc1cccc(C(=O)OCC(=O)N(c2ccccc2)C2CCS(=O)(=O)C2)c1 (stereo not given)	nt	nt	i	nt
c1ccc(-c2nnc3sc(CN4CCc5ccccc54)cn23)cc1	46.3	i	i	i
Cn1c(=O)c2cn(-c3ccc4c(c3)OCCO4)cc2n(C)c1=O	i	67	i	i
COCc1ccc(CN2CCc3c([nH]c4ccccc34)C2CC(C)C)o1 (stereo not given)	i	i	i	i
Cn1ccnc1C(O)c1cc(C(C)(C)C)c(O)c(C(C)(C)C)c1 (stereo not given)	i	i	i	i
CCCCN1C(=O)C(=O)N(CC(=O)c2ccc3c(c2)CCCC3)C1=O	nt	nt	i	nt
O=C(O)c1ccccc1OCC1CCCO1 (stereo not given)	i	i	i	i
O=C(O)/C=C\C(=O)Nc1ccccc1C#Cc1ccccc1	+	59	i	i
Cc1cc(C(=O)Nc2ccc([N+](=O)[O-])cn2)cs1	141.0	40.9	i	i
COc1ccc(S(=O)(=O)NCC2CCCO2)cc1C(=O)O (stereo not given)	i	i	i	i
NS(=O)(=O)c1ccc(CCNC(=O)c2ccco2)cc1	i	i	i	nt
O=C(NCc1cccs1)c1csc2ccccc12	i	25.0	i	i
CCCn1nnc(NC(=O)Cc2ccccc2)n1	i	i	i	i
COc1ccc2oc(C(=O)N(C)Cc3ccc(OC(F)F)cc3)c(C)c2c1	i	i	i	i
O=C(Nc1cnccn1)Nc1cccc(Cl)c1Cl	i	26	i	nt
COc1ccc(Oc2cnc3ccccc3n2)cc1	51	31	i	nt
O=c1c2c(nc3cc(-c4cccc(Cl)c4)[nH]n13)CCC2	52.3	i	i	i
CCOC(=O)N/N=C/c1ccc(OC)c(O)c1	69	33	i	nt
CC(C)c1ccc(NC(=O)Nc2cnccn2)cc1	73	61	i	i
SMILES	Shiga inhibitor	CHX counter	SARS PLpro yeast	NS1 function inh
Cc1ccccc1NC(=O)CN1C(=O)NC2(CCCCCCC2)C1=O	nt	nt	i	nt
Cc1ccc2c(Cl)c(C(=O)Nc3cc(C)on3)sc2c1	78	31	i	i
CC(=O)NCc1ccc(C(=O)COC(=O)COc2ccc(Cl)c(C)c2)s1	nt	nt	i	nt
CCCNS(=O)(=O)c1ccc(NC(=O)c2cccnc2)cc1	i	i	i	i
COc1cc(OC)cc(-n2nnnc2SCC(=O)N2CCCC2)c1	i	i	i	i
COc1cccc2cc(C(=O)Nc3ccc(F)cc3)c(=Nc3ccc(C(=O)O)cc3)oc12	76	51	i	nt
CC(C)C[C@H](NC(=O)[C@H](Cc1cnc[nH]1)NC(=O)[C@@H](N)Cc1cnc[nH]1)C(=O)NCC(=O)NCC(=O)N[C@@H](C)C(=O)N[C@@H](CCCCN)C(=O)N[C@@H](CCC(N)=O)C(=O)N[C@@H](C)C(=O)NCC(=O)N[C@@H](CC(=O)O)C(=O)N[C@H](C(=O)O)C(C)C	i	i	nt	nt
Cc1ccc(C)c(CNS(=O)(=O)c2ccc3c(c2)C(C)(C)C(=O)N3C)c1	i	i	i	i
CCOC(=O)c1c(C)oc2c1cc(NS(=O)(=O)c1ccc(C(=O)O)cc1)c1ccccc12	i	i	i	i
Cc1ccc(-c2cc(C(=O)NCCCN3CCOCC3)c3ccccc3n2)cc1C	47	i	i	i
Cc1sc(NC(=O)C2CCCO2)c(C#N)c1C (stereo not given)	i	15	i	i
C=CCn1c(-c2ccc(OC)cc2)nc2ccccc21	30.3	35.5	i	i
COc1cccc(OCc2nc3c4cnn(-c5ccccc5)c4ncn3n2)c1	i	i	i	i
COc1ccc(-c2cn(Cc3ccc(C(=O)NCc4ccc(C)cc4)cc3)c(C(C)N)n2)cc1 (stereo not given)	nt	nt	i	nt
CN(C)S(=O)(=O)c1cccc(C(=O)Nc2ccc(Cl)cn2)c1	50	51	i	i
CSc1ccccc1NC(=O)c1cc(-c2ccco2)on1	55.1	18.0	i	i
COc1cccc(NC(=O)CCC2CCN(C(=O)c3cncs3)CC2)c1	i	i	i	?
Cc1cccc(/C=N/NC(=O)c2ccncc2)n1	i	i	i	i
N#C/C(=C/c1ccc(N2CCCC2)c([N+](=O)[O-])c1)c1nc2ccccc2[nH]1	65.1	41.6	i	i
Brc1ccccc1OCCOCCOc1cccc2cccnc12	i	i	i	i
O=C(Nc1cccnc1)Nc1ccc(Br)cc1Cl	56	29	i	i
Cc1ccc(C(=O)/C=C/c2ccccc2)o1	i	39.8	i	i
CN(C1(C)CCS(=O)(=O)C1)S(=O)(=O)c1cccc([N+](=O)[O-])c1 (stereo not given)	nt	nt	i	nt
CCC(C)(C)C1CCC2(CC1)NC(=O)N(CC(=O)N1CCN(C(=O)c3ccco3)CC1)C2=O (stereo not given)	nt	nt	i[6.58 µM]	nt
COc1ccc(-c2ccc(SCC(=O)NC3CCCCC3)nn2)cc1OC	65	37	i	i
SMILES	Shiga inhibitor	CHX counter	SARS PLpro yeast	NS1 function inh
Cc1cc(/C=C2\C(=N)N3C(SCc4ccccc4)=NSC3=NC2=O)c(C)n1Cc1ccccc1	i	i	i	i
Cc1ccc(NC(=S)NC(C)(C)C)c([N+](=O)[O-])c1	i	26	i	i
CC(=O)c1ccc(N2CCN(C(=O)c3cccs3)CC2)c(F)c1	i	16.0	i	i
Cc1ccc(NC(=O)Nc2nnc(Cc3ccc(F)cc3)s2)cc1	41.8	i	i	i
Cc1ccccc1OCC(=O)N1CCCc2ccccc21	+	33	i	i
Cc1ccsc1/C=N\NC(=O)CC(=O)NCc1ccccc1	i	i	i	nt
COC(=O)c1sccc1-c1ccc(C(=O)Nc2ccccc2)o1	75	78	i	i
O=C(/C=C/c1ccccc1)Nc1ccc2c(c1)OCCO2	i	25	i	i
COc1ccc(C(=O)Nc2nnc(SCC(=O)NC3CCCC3)s2)c(OC)c1	96	42	i	i
Cc1ccc(N(C(=O)NC2CCCCC2)C2=NCCCCC2)cc1	i	i	i	i
O=C(NC1CCCC1)c1cccc(NC(=O)c2ccco2)c1	i	i	i	i
O=C(N/N=C\C=C\c1ccc2c(c1)OCO2)c1ccc(F)cc1	i	i	i	nt
CC(C)C(=O)N1CCC2(CC1)Oc1ccc(Cl)cc1C(=O)C21CC(c2cccnc2)=NO1 (stereo not given)	i	i	i	i
O=C(CSc1nnc(C2COc3ccccc3O2)o1)N1CCCC1 (stereo not given)	52	47	i	i
Cc1cc(C)cc(-n2ncc3c2CCCC3NC(=O)c2csnn2)c1 (stereo not given)	22	i	i	i
O/N=C\c1cnc(N2CCN(c3ccccc3)CC2)s1	68	42	i	i
CCOc1ccccc1NC(=O)/C=C/C(N)=O	i	i	i	i
CCOc1ccc(S(=O)(=O)N(CC)CC)cc1NC(=O)c1ccc(N2CCCC2=O)cc1	i	i	i	i
O=C(CSc1nnnn1-c1ccccc1)c1ccc(O)cc1O	i	14	i	i
CC(=O)NCCC(=O)Nc1nc(-c2ccccc2Cl)cs1	i	i	i	i
O=C(CC1C(=O)NCCN1Cc1ccc(F)c(F)c1)NCCn1cccn1 (stereo not given)	i	i	i	i
CC(C)(C)C1CCC(=O)N(CCOc2ccccc2)CC1 (stereo not given)	43	28	i	i

Screening results as filed in PubChem BioAssay.
